Data from publication PMC6212790, “How bacterial xenogeneic silencer rok distinguishes foreign from self DNA in its resident genome”.
Whole data set: some 33,000 sequences, median “e-score” near -0.038, cut for the highest 2% near 0.33. The list comes from a sample in which the highest values are over-represented; it also holds similar and randomly drawn sequences.

Each sequence was assayed against T1, GST-Rok-C97-191 (Bacillus subtilis subsp. subtilis str. …, UniProt O34857 97-191) (assay: protein binding microarray; Rok is a gene silencer of Bacillus subtilis; high values mean tight binding). Settings: protein: recombinant; tags: GST (pTH5325, pDEST15-Magic modified); dsDNA, one strand shown.
T1 sequence: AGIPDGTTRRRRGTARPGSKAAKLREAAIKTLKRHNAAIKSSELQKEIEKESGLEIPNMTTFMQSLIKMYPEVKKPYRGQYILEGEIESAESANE
In short: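 Each has a 25-mer constant primer and a 35-mer variable part from a de Bruijn sequence of order 10, covering every non-palindromic 8-mer at least 32 times (palindromic 16). Preference for each 8-mer is given as a rank-based, unitless enrichment score (E-score). Its range runs from 0.5 (most favored) to −0.5 (most disfavored).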

| Sequence | binding signal [E-score] |
| --- | --- |
| ACTTTCAT | 0.0835 |
| GGAAATTA | 0.28 |
| ACTGCCCT | -0.164 |
| AGTCGAGC | -0.0631 |
| CGACTGAA | -0.021 |
| GCCCACAA | -0.0476 |
| GCAACTAC | 0.239 |
| ACATATGT | 0.4 |
| ACATCGCG | 0.139 |
| AGTAAAAC | 0.246 |
| TGCCTAAA | -0.0357 |
| ACAACTAT | 0.321 |
| AGAGTACT | 0.169 |
| ACTACTAA | 0.379 |
| ACTACTTC | 0.226 |
| AGTTGAGA | 0.111 |
| GCTCGCAA | -0.145 |
| AGATGTAA | 0.191 |
| GTAAATTA | 0.378 |
| CATTGTGA | -0.101 |
| CATGACTC | 0.0199 |
| GACAGGCA | -0.106 |

| Sequence | binding signal [E-score] |
| --- | --- |
| CATACTAG | 0.285 |
| ATAGGTTA | 0.162 |
| GGGTAAAA | 0.206 |
| AAGATAAA | 0.314 |
| ACGGGTAG | 0.0714 |
| ATTTACTC | 0.234 |
| ATAGTTGC | 0.306 |
| CCACGCTC | -0.0229 |
| AGTACAAG | 0.247 |
| GGAATCTA | 0.339 |
| CAGCAAGA | 0.159 |
| AATAGTCA | 0.186 |
| AATATATC | 0.424 |
| CTATAAGA | 0.156 |
| AACCTATA | 0.183 |
| GTATTTTA | 0.376 |
| ACAATTTG | 0.104 |
| AGAGGTTG | -0.0137 |
| AACAACAA | 0.1 |
| AACTGCTA | 0.0364 |
| AATCCATG | -0.019 |
| GTAGTACA | 0.272 |

| Sequence | binding signal [E-score] |
| --- | --- |
| ATATAGAA | 0.347 |
| AAGTCTAA | -0.0843 |
| CGGTAGTC | 0.174 |
| GTTATTAA | 0.22 |
| CTGGTAGA | 0.324 |
| CGTCGAAA | 0.106 |
| AGGTAGTA | 0.328 |
| AATATTGG | -0.0277 |
| CAAAATCG | 0.0988 |
| AAGTACTG | 0.145 |
| AAGACCGG | -0.0043 |
| GAAAACCA | -0.143 |
| TGCTACCA | 0.099 |
| ATAAGAAG | 0.0784 |
| AAGTGGCC | -0.135 |
| GTGCAGTA | 0.196 |
| GATAAGAC | 0.14 |
| ATAGAAAT | 0.381 |
| AAAAACTC | 0.113 |
| ATGGTAGA | 0.448 |
| AACCAGCA | 0.0878 |
| GCGCTCTA | 0.0916 |

| Sequence | binding signal [E-score] |
| --- | --- |
| GAAAGTAC | 0.35 |
| TAGTTTCA | 0.361 |
| CATATGGA | 0.0214 |
| CGAGAAGA | -0.0403 |
| CAGCCTTA | -0.151 |
| AGATGTAG | 0.331 |
| AATTTACA | 0.331 |
| ATAATTCG | 0.213 |
| ATATACCA | 0.344 |
| CATGTTAC | 0.15 |
| GCGGCCAA | -0.114 |
| AAATAGTG | 0.215 |
| AAGTAAGT | 0.263 |
| CTGGGAAG | -0.0965 |
| AGTTGCCA | 0.0801 |
| AAATATAT | 0.417 |
| AGGAGAAA | 0.073 |
| CGTAATAG | 0.247 |
| CAACCTAC | 0.263 |
| CACAGGTA | -0.0357 |
